Data taken from PubChem BioAssay AID624354 (Sanford-Burnham Center for Chemical Genomics, 2012).
About 3,800 (1.1%) of roughly 360,000 compounds were called active. The sample holds actives, similar compounds and a random draw of the others, so the mix is not that of the screen. Unmarked numbers belong to inactive results.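 Rule for the calls: active = compounds causing at least 50% loss of cell viability in the single-dose screen, relative to plate controls; inactive = the rest.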

Test: viability loss with TRAIL in NB7+C8 cells, primary screen, TRAIL sensitizer project, cell-based, ATPlite luminescence (AID 624354)
Details: at 10 µM, hits give high values
CC(C)CNC(=S)NC(=O)c1ccc(Cl)cc1 gave an inhibition (viability loss, TRAIL sensitization) of -9.78%. For CN(C)NC(=O)C(NC(=O)c1ccc(N)cc1)C12CC3CC(CC(C3)C1)C2 (stereo not drawn), the inhibition (viability loss, TRAIL sensitization) was -0.166%. CCc1nc2ccc(C(=O)Nc3cccc(OC)c3)cn2c1N(CCC(C)C)CCN(C)C gave an inhibition (viability loss, TRAIL sensitization) of 15.5%. Work on CC(=O)Nc1c(-c2ccc(C)cc2)nc2ccc(Cl)cn12 yielded an inhibition (viability loss, TRAIL sensitization) of -3.92%. In the case of COc1ccc2cc(CCl)c(Cl)nc2c1, the inhibition (viability loss, TRAIL sensitization) is reported as -1.84%. O=C(CC1SC(N2CCOCC2)=NC1=O)Nc1ccccc1F (stereo not drawn) showed an inhibition (viability loss, TRAIL sensitization) of 7.68%. CC(=O)Nc1ccc(C(=O)N(C2=NC(C)CS2)c2ccc(Cl)cc2)cc1 (stereo not drawn) gave an inhibition (viability loss, TRAIL sensitization) of 0.911%. In the case of Cc1ccc(S(=O)(=O)N(C)C)cc1NC(=O)c1ccc(-n2cncn2)c([N+](=O)[O-])c1, the inhibition (viability loss, TRAIL sensitization) is reported as -6.94%. For O=c1c(-c2ccccc2Cl)c[nH]n1-c1ccccc1, the inhibition (viability loss, TRAIL sensitization) was 1.07%. With COc1ccc(NC(=O)/C(Cl)=C(/Cl)S(=O)Cc2ccc(C)cc2)cn1 (stereo not drawn) the inhibition (viability loss, TRAIL sensitization) was 95.5% (active). With CC(=O)Nc1cccc(C(=O)OCC(=O)c2ccc3c(c2)OCO3)c1 the inhibition (viability loss, TRAIL sensitization) was 61.4% (active). For O=C(CN1CCc2cc3c(cc2C1)OCCCO3)Nc1ccccc1, the inhibition (viability loss, TRAIL sensitization) was -22%. Molecule COc1ccc(CCNC(=O)CSc2nc(-c3ccc(OC)c(OC)c3)ccc2C#N)cc1 has an inhibition (viability loss, TRAIL sensitization) of 28%. For CC(C)(C)c1nc2ccccc2c(=O)n1N1C(=O)c2ccccc2C1=O, the inhibition (viability loss, TRAIL sensitization) was 11.4%. COc1cccc(NC(=O)CN(C)C(C)C(=O)Nc2ccc(C#N)cc2)c1 (stereo not drawn) gave an inhibition (viability loss, TRAIL sensitization) of -8.39%. Work on COC(=O)[C@]12CCCCC=C1N(Cc1cccc3ccccc13)C(=O)[C@H](CC(=O)N1CCOCC1)C2 yielded an inhibition (viability loss, TRAIL sensitization) of -17.8%. For Cn1c(NC(=O)c2ccccc2)nc2ccccc21, the inhibition (viability loss, TRAIL sensitization) was 49.5% (active). In the case of CCC1(C)Cc2c(sc3nnn(CC(=O)Nc4ccc(Cl)cc4)c(=O)c23)CO1 (stereo not drawn), the inhibition (viability loss, TRAIL sensitization) is reported as -1.52%. In the case of CN(C)c1cccc(NC(=O)c2ccc(-c3ccc(F)c(F)c3)c3ccoc23)c1, the inhibition (viability loss, TRAIL sensitization) is reported as 20.1%. With COc1ccc(NC(=O)CN2C(=O)COc3ccc(S(=O)(=O)N4CCOCC4)cc32)cc1 the inhibition (viability loss, TRAIL sensitization) was 4.01%. O=C(NCc1ccccc1)C1C(=O)N(Cc2ccccc2)C(=O)C1C1(O)CCCC1 (stereo not drawn) gave an inhibition (viability loss, TRAIL sensitization) of -9.54%. Work on CCCn1c(C)cc(C(=O)COC(=O)c2c(C)nn(-c3ccccc3)c2C)c1C yielded an inhibition (viability loss, TRAIL sensitization) of 1.44%. COc1ccc(CN2CC(C(=O)NCCc3ccc(Cl)cc3)CC2=O)cc1 (stereo not drawn) showed an inhibition (viability loss, TRAIL sensitization) of 10.4%. Molecule CC(CC(=O)N1CCN(c2ccccc2)CC1)S(=O)(=O)c1ccc2c(c1)NC(=O)CS2 (stereo not drawn) has an inhibition (viability loss, TRAIL sensitization) of 23.3%. In the case of CC(=O)N1Cc2cc(C(=O)NCc3cccc(F)c3)nc(-c3cccc(C4=CCCCC4)c3)c2[C@H]1CCO, the inhibition (viability loss, TRAIL sensitization) is reported as 4.95%. CC(C)CCN1CCN(Cc2cn[nH]c2C2CCCCC2)CC1CCO (stereo not drawn) gave an inhibition (viability loss, TRAIL sensitization) of 5.07%. In the case of O=C(Nc1nnc(-c2ccc(F)cc2)s1)c1c(F)cccc1Cl, the inhibition (viability loss, TRAIL sensitization) is reported as 1.33%. CCOc1cc(/C=C(/C#N)c2ccc(Cl)cc2)cc(Cl)c1OCC(=O)O gave an inhibition (viability loss, TRAIL sensitization) of 11.5%. In the case of O=C(Nc1nc2ccccc2s1)c1ccc2c(c1)OCO2, the inhibition (viability loss, TRAIL sensitization) is reported as 74.6% (active). Molecule Cc1nc(N2CCCC2C(=O)O)c2oc3ccccc3c2n1 (stereo not drawn) has an inhibition (viability loss, TRAIL sensitization) of -12.2%. COc1ccc(CCNC(=O)CN(c2ccccc2)S(C)(=O)=O)cc1OC gave an inhibition (viability loss, TRAIL sensitization) of -3.49%. In the case of Cn1cncc1C#Cc1c(-c2ccsc2)sc2ccccc12, the inhibition (viability loss, TRAIL sensitization) is reported as 0.155%. In the case of COc1ccc(Oc2c(Cl)cnn(-c3ccccc3)c2=O)cc1, the inhibition (viability loss, TRAIL sensitization) is reported as 89.7% (active). Work on CC(=O)c1ccc(S(=O)(=O)NC2CC(=O)N(c3ccc4c(c3)OCCO4)C2)cc1 (stereo not drawn) yielded an inhibition (viability loss, TRAIL sensitization) of 2.78%. C/C(=N\OC(=O)c1ccccc1)c1c(C)nc2cc(C)ccn12 gave an inhibition (viability loss, TRAIL sensitization) of -6.57%. For CN1CCN(CCCNC(=O)c2ccc(/C=C3\Oc4ccccc4N(Cc4ccc(Cl)cc4)C3=O)cc2)CC1, the inhibition (viability loss, TRAIL sensitization) was 70.5% (active). With Cc1ccc(CN2CCN(Cc3cccc(C)n3)CC2CCO)cc1 (stereo not drawn) the inhibition (viability loss, TRAIL sensitization) was 0.251%. With COc1ccccc1C(=O)NCCC(=O)N(C)Cc1cccnc1 the inhibition (viability loss, TRAIL sensitization) was 10.4%. In the case of CC1C(C)N(C(=O)CCl)c2ccccc2N1C(=O)CCl (stereo not drawn), the inhibition (viability loss, TRAIL sensitization) is reported as 88.6% (active). For CCn1cc(-c2cc(C(=O)O)on2)c(C)n1, the inhibition (viability loss, TRAIL sensitization) was -6.48%. Molecule Cc1ccc(-c2c3c(=O)n(C)c(=O)n(C)c3cn2-n2cnnc2)cc1 has an inhibition (viability loss, TRAIL sensitization) of -15.5%. In the case of Cc1ccc(CS(=O)(=O)c2ncc(Cl)c(C(=O)Nc3nnc(C)s3)n2)cc1, the inhibition (viability loss, TRAIL sensitization) is reported as 96.7% (active). Cc1ccc(S(=O)(=O)NC[C@H]2O[C@@H](n3cnc4c(N)ncnc43)[C@H](O)[C@@H]2O)s1 showed an inhibition (viability loss, TRAIL sensitization) of -2.79%. For Fc1ccc2cnc(-c3ccccc3)cc2c1, the inhibition (viability loss, TRAIL sensitization) was -5.36%. In the case of COc1ccccc1-n1nnnc1S(=O)(=O)Cc1ccc(Cl)cc1, the inhibition (viability loss, TRAIL sensitization) is reported as 9%. COc1ccc(CCNc2cc(N3CCN(C(=O)c4ccccc4OC)CC3)ccc2[N+](=O)[O-])cc1OC showed an inhibition (viability loss, TRAIL sensitization) of 39.3%. Work on Cc1cc(Cl)c(S(=O)(=O)Nc2ccc3c(c2)OCCO3)cc1OCC(N)=O yielded an inhibition (viability loss, TRAIL sensitization) of 1.34%. With OC[C@@H]1CN(Cc2ccc(Cl)cc2)C[C@H](n2cnc3c(NCc4ccncc4)ncnc32)O1 the inhibition (viability loss, TRAIL sensitization) was 0.808%. Work on Cc1ccc(-c2nc3ccc(Br)cn3c2Cc2ccccc2C(F)(F)F)cc1 yielded an inhibition (viability loss, TRAIL sensitization) of 12.7%. Cc1ccc(/C=N/NC(=O)C2=NNC(c3ccccc3)(c3ccccc3)C2)c(O)c1 showed an inhibition (viability loss, TRAIL sensitization) of 20.2%. For CNC(=S)N1N=C(c2ccccc2)CC1c1ccc(Br)cc1 (stereo not drawn), the inhibition (viability loss, TRAIL sensitization) was 79.2% (active). In the case of CCOc1ccc(C(C)=O)cc1COC(=O)c1cnc(Cl)c(Cl)c1, the inhibition (viability loss, TRAIL sensitization) is reported as 64.1% (active). In the case of O=C1COc2c1ccc(O)c2O, the inhibition (viability loss, TRAIL sensitization) is reported as -11.8%. In the case of c1c2c(cc3sc(N4CCCCC4)nc13)OCCO2, the inhibition (viability loss, TRAIL sensitization) is reported as 76.5% (active). Molecule CCc1ccc(S(=O)(=O)Nc2ccc(C)c(NS(C)(=O)=O)c2)cc1 has an inhibition (viability loss, TRAIL sensitization) of -5.21%. Work on Cc1nc2ccccc2n1C(=O)N1CCOCC1 yielded an inhibition (viability loss, TRAIL sensitization) of -8.36%. Work on COc1ccc(N2c3ccccc3CN(Cc3ccccc3)[C@@H](C)[C@H]2Cc2ccc(-c3ccccc3)cc2)cc1 yielded an inhibition (viability loss, TRAIL sensitization) of -5.86%. With Nc1cc(C(F)(F)F)ccc1N1CCOCC1 the inhibition (viability loss, TRAIL sensitization) was -31.5%. Work on O=c1ccn([C@@H]2O[C@H](CNS(=O)(=O)c3cc4ccccc4s3)[C@@H](O)[C@H]2O)c(=O)[nH]1 yielded an inhibition (viability loss, TRAIL sensitization) of 5.61%. Molecule Cc1cc(C)n(C(=O)CCNC(=O)c2ccccc2Cl)n1 has an inhibition (viability loss, TRAIL sensitization) of 4.1%. Molecule CC(C)CC(=O)N1CCN(Cc2ccccc2Br)CC1 has an inhibition (viability loss, TRAIL sensitization) of -13.2%. With O=[N+]([O-])c1cc(Br)c(O)c(/C=N/Nc2nc3ccccc3s2)c1 the inhibition (viability loss, TRAIL sensitization) was 51.2% (active). Molecule COc1ccc(N2CCN(C(CNS(=O)(=O)c3ccc(C)cc3)c3ccccc3)CC2)cc1 (stereo not drawn) has an inhibition (viability loss, TRAIL sensitization) of -6.83%. COC(=O)C[C@@H]1C=C[C@@H](NC(=O)c2cccnc2)[C@@H](CO)O1 showed an inhibition (viability loss, TRAIL sensitization) of -8.25%. Work on Cc1ccnc(NC(=O)c2ccoc2C)c1 yielded an inhibition (viability loss, TRAIL sensitization) of 11.1%. With C#Cc1ccc(NC(=O)C2(C)CCN2C(=O)Cc2ccc(-c3ccccc3)cc2)cc1 (stereo not drawn) the inhibition (viability loss, TRAIL sensitization) was 73.3% (active). With COc1cccc(/C=N/Nc2cc(C)nc(-c3ccccc3O)n2)c1O the inhibition (viability loss, TRAIL sensitization) was 56.9% (active). For Cc1ccc([N+](=O)[O-])cc1S(=O)(=O)N1CCCN(C)CC1, the inhibition (viability loss, TRAIL sensitization) was 1.18%. With Cn1cc([N+](=O)[O-])c(C(=O)Nc2ccc3c(c2)OCCO3)n1 the inhibition (viability loss, TRAIL sensitization) was 23.6%. OC1CN=C2Sc3ccccc3N2C1 (stereo not drawn) gave an inhibition (viability loss, TRAIL sensitization) of -13.7%. With O=C(Nc1cccc2cccnc12)c1ccc2sc([C@H]3C[C@H](O)[C@@H](CO)O3)nc2c1 the inhibition (viability loss, TRAIL sensitization) was 7.21%. In the case of COCCNC(=O)CN(C(=O)CCC(=O)Nc1cc(C)on1)c1ccc(C)cc1C, the inhibition (viability loss, TRAIL sensitization) is reported as 12.5%. Cc1ccc(C(C)C)c(OCCSc2nc3ccccc3n2CC(=O)O)c1 gave an inhibition (viability loss, TRAIL sensitization) of -6.21%. CCCCN1CC(N2CCN(Cc3cccc(C)c3)CC2)CS1(=O)=O (stereo not drawn) showed an inhibition (viability loss, TRAIL sensitization) of 4.54%. For CN1C(=O)[C@H]2[C@@H](/C=C/c3ccccc3)N3C(=O)CN(Cc4ccc(-c5ccccc5)cc4)C(=O)[C@@]3(C)[C@H]2C1=O, the inhibition (viability loss, TRAIL sensitization) was 7.89%. In the case of COc1ccc(Cl)cc1NC(=O)CN(C)C(=O)c1cn(-c2ccccc2)nc1-c1cccs1, the inhibition (viability loss, TRAIL sensitization) is reported as 21.4%. With COc1ccc(-c2nc(-c3ccccc3)no2)c(OC)c1 the inhibition (viability loss, TRAIL sensitization) was 83% (active). In the case of Cc1ccc(S(=O)(=O)N(CC(=O)Nc2cccc([N+](=O)[O-])c2)Cc2ccc(Cl)cc2)cc1, the inhibition (viability loss, TRAIL sensitization) is reported as 4.71%. COc1ccc(/C=N/NC(=O)C(C)N(c2ccc(OC)cc2)S(C)(=O)=O)cc1 (stereo not drawn) gave an inhibition (viability loss, TRAIL sensitization) of -5.4%. In the case of Cc1ccc2nc(-c3ccncc3)cc(C(=O)Nc3ccncc3)c2c1, the inhibition (viability loss, TRAIL sensitization) is reported as 54% (active). In the case of O=C(NC1=CC(=O)c2ccccc2C1=O)c1ccccc1, the inhibition (viability loss, TRAIL sensitization) is reported as 94.6% (active). For O=C(Nc1c(Br)cc2c(c1Br)Cc1ccccc1-2)C(F)(F)F, the inhibition (viability loss, TRAIL sensitization) was 2.23%. Work on O=C(/C=C/c1ccc(Cl)cc1)NCCCn1ccnc1 yielded an inhibition (viability loss, TRAIL sensitization) of -4.39%. CCOC(=O)C1CCN(C(=O)Cn2nc(C)c3c(C)n(-c4ccccc4)nc3c2=O)CC1 gave an inhibition (viability loss, TRAIL sensitization) of -20.8%. COC(=O)C1=C[C@@H](C(=O)OC)[C@@H]2C3=C(C(=O)[C@]2(C)NC(=O)c2ccccc2)[C@H](C)n2c(=O)n(C)c(=O)n2[C@@H]3C1 gave an inhibition (viability loss, TRAIL sensitization) of -3.47%. With COc1ccc(CC(N)c2csc(NC(=O)Nc3ccc(C(C)C)cc3)n2)cc1 (stereo not drawn) the inhibition (viability loss, TRAIL sensitization) was 92.1% (active). Cc1nc2ccc(N)nc2nc1C showed an inhibition (viability loss, TRAIL sensitization) of 6.29%. In the case of Cc1ccc(S(=O)(=O)N[C@H]2CCC[C@@H]2O)cc1, the inhibition (viability loss, TRAIL sensitization) is reported as 1.92%.
